Entries with a potency or affinity are not part of this list.

The source of these data is ChEMBL document CHEMBL4513146, “CO-ADD screening of Karazin Kharkiv National University (Ukraine) compounds”.

For the first assay, the system named is Staphylococcus aureus. Conditions: Concentration 32 ug.mL-1;; ASSAY_TEST Inhibition of Bacterial Growth; detection method Absorption (OD600); MEDIA CAMHB; plate type 384well; NBS; CORNING #3640; time 18 hr.
For `COc1cccc(CNC(=O)CSc2nnc3c(=O)n(-c4ccccc4)ccn23)c1OC`, the Inhibition – broadly, the relative decrease from the control value, in per cent – is recorded as 2.64%. Same read-out and setting: the value for `CCCn1c(=O)c2sccc2n2c(=O)n(CC(=O)c3cccc(OC)c3)nc12` was 2.99%. In the case of `Cc1nnc2ccc(S(=O)(=O)N(Cc3ccccc3F)c3cccc(F)c3)cn12`, the Inhibition came to 9.15%. Take `COc1ccc(NC(=O)Cn2nc3ccc(-c4ccc(Cl)cc4)nn3c2=O)cc1`: the Inhibition came out at 8.85%. For `Cc1nnc2c(=O)n(CC(=O)Nc3cccc(F)c3)c3ccccc3n12`, the Inhibition amounted to 14.13%. The same measure, in the same setting: the value for `O=c1n(Cc2ccc3c(c2)OCO3)nc2c(S(=O)(=O)N3CCCC3)cccn12` was 0.67%. For `CN(C)C(=O)CSc1nnc2c(=O)n(-c3ccc(F)cc3)ccn12`, the Inhibition was found to be 8.32%. The same measure, in the same setting: the value for `COC(=O)c1ccccc1NC(=O)Cn1nc2c3cc(-c4ccc(OC)cc4)nn3ccn2c1=O` was 11.07%; that for `COc1cccc(Oc2nccn3c(=O)n(CC(=O)NC4CCCCC4)nc23)c1` was 3.01%. The same measure, in the same setting: for `COc1ccc(-c2cc3c4nn(CC(=O)Nc5cccc(C)c5)c(=O)n4ccn3n2)cc1` the value was 1.22%. Take `Cc1ccc(Oc2nccn3c(=O)n(CC(=O)Nc4ccccc4C(F)(F)F)nc23)cc1`: the Inhibition was 6.18%. For the compound `O=C(CCc1nnc2c(N3CCCCC3)nc3ccccc3n12)NCc1ccccc1F`, the Inhibition was 5.87%. Consider `O=c1n(Cc2nc(-c3ccc4c(c3)OCO4)no2)nc2ccc(-c3ccccc3)nn12`, for which the Inhibition is given as -9.1%. Turning to `Cc1cccc(CN(c2cc(C)cc(C)c2)S(=O)(=O)c2cccn3c(C)nnc23)c1`, the Inhibition came to 6.42%. Regarding `NC(=O)CSc1nnc2c(=O)n(-c3ccc(F)cc3)ccn12`, the Inhibition stood at 22.03%. In the case of `CCCCn1c(=O)c2sccc2n2c(=O)n(CC(=O)c3ccc(OC)c(OC)c3)nc12`, the Inhibition is given as 13.6%. As for `CCc1cccc(C)c1NC(=O)Cn1nc2ccc(SCc3ccc(Cl)cc3)nn2c1=O`, the Inhibition is on record as -4.43%. Still for that read-out and setting: the value for `Cc1ccc(-c2cc3c4nn(CC(=O)Nc5ccc(Cl)cc5)c(=O)n4ccn3n2)cc1C` was -15.51%; that for `COC(=O)c1ccccc1NC(=O)Cn1nc2c3cc(-c4ccc(Cl)cc4)nn3ccn2c1=O` was 10.87%.

In the case of `Cc1nnc2c(S(=O)(=O)N(Cc3ccc(F)cc3)c3ccc(C(C)C)cc3)cccn12`, the Inhibition is on record as -0.08%. For the compound `COc1ccc(-c2cc3c4nn(CC(=O)Nc5ccc(C)cc5C)c(=O)n4ccn3n2)cc1`, the Inhibition amounted to 1.83%. Still for that read-out and setting: for `CC(C)CCn1c(=O)c2sccc2n2c(=O)n(CCOc3ccccc3)nc12` the value was 0.45%; for `CCCCc1ccc(NC(=O)Cn2c(=O)c3nnc(C(C)C)n3c3ccccc32)cc1`, 13.14%. Take `O=C(CSc1nc2ccccc2n2cnnc12)Nc1cccc(Br)c1`: the Inhibition was -6.77%.

For `Cc1ccc(NC(=O)Cn2nc3c4cc(-c5ccc(Cl)cc5)nn4ccn3c2=O)cc1C`, the Inhibition is reported as 10.49%.

For another assay, the system named is Escherichia coli. Conditions: Concentration 32 ug.mL-1;; ASSAY_TEST Inhibition of Bacterial Growth; detection method Absorption (OD600); MEDIA CAMHB; plate type 384well; NBS; CORNING #3640; time 18 hr.
For the compound `CCOc1ccc(-n2ccn3c(SC(CC)C(=O)Nc4cc(F)ccc4F)nnc3c2=O)cc1` (stereo not given), the Inhibition is -0.34%. Turning to `Cc1nnc2ccc(S(=O)(=O)N(Cc3ccccc3Cl)c3cccc(F)c3)cn12`, the Inhibition is given as -5.9%. With `CCCc1nnc2c(=O)n(CC(=O)Nc3cccc(C(C)=O)c3)c3ccccc3n12`, the Inhibition is listed as -14.35%. `Cc1c(Cl)cccc1-n1ccn2c(=O)n(Cc3cccc(F)c3)nc2c1=O`: the Inhibition is reported as -6.71%. As for `Cc1ccc(F)cc1NC(=O)CSc1nc2ccccc2n2c(C(C)C)nnc12`, the Inhibition is listed as -3.01%. The same measure, in the same setting: for `CC(C)(C)Sc1ccc2nn(CC(=O)Nc3ccccc3C(F)(F)F)c(=O)n2n1` the value was -2.49%; for `COc1ccc(N2CCN(C(=O)Cn3nc4c(Oc5ccc(C)cc5)nccn4c3=O)CC2)cc1`, -5.74%.

`CCc1ccccc1NC(=O)Cn1nc2c(SCc3ccc(Cl)cc3)nccn2c1=O`: the Inhibition is recorded as -5.25%. Consider `COc1cccc(CNC(=O)CSc2nnc3c4cc(-c5cc(C)ccc5C)nn4ccn23)c1OC`, for which the Inhibition was -5.6%. On to `CCCCc1ccc(NC(=O)Cn2nc3ccc(-c4ccc(C)c(C)c4)nn3c2=O)cc1`, for which the Inhibition is -1.54%.

In the case of `C=Cc1ccc(CN(c2ccc(CC)cc2)S(=O)(=O)c2cccn3c(C)nnc23)cc1`, the Inhibition is on record as -2.55%.

For the compound `O=c1c2sccc2n2c(=O)n(Cc3ccc(Cl)cc3)nc2n1Cc1cccs1`, the Inhibition was -9.25%. Regarding `CC(C)c1nnc2c(=O)n(CC(=O)Nc3cccc(C#N)c3)c3ccccc3n12`, the Inhibition is 2.48%. As for `CC(C)c1nnc2c(=O)n(CC(=O)Nc3ccc(F)cc3)c3ccccc3n12`, the Inhibition was 5.44%. On the same count and under the same terms, for `COc1cccc(-n2ccn3c(SCc4ccc(C)cc4)nnc3c2=O)c1` the value was -4.39%; for `COc1cccc(CNC(=O)CSc2nnc3c(=O)n(-c4ccccc4)ccn23)c1OC`, -7.08%; for `CCCn1c(=O)c2sccc2n2c(=O)n(CC(=O)c3cccc(OC)c3)nc12`, -2.97%. Regarding `Cc1nnc2ccc(S(=O)(=O)N(Cc3ccccc3F)c3cccc(F)c3)cn12`, the Inhibition is given as -8.44%. `COc1ccc(NC(=O)Cn2nc3ccc(-c4ccc(Cl)cc4)nn3c2=O)cc1`: the Inhibition is reported as -4.11%. Regarding `Cc1nnc2c(=O)n(CC(=O)Nc3cccc(F)c3)c3ccccc3n12`, the Inhibition is given as 2.22%. Regarding `O=c1n(Cc2ccc3c(c2)OCO3)nc2c(S(=O)(=O)N3CCCC3)cccn12`, the Inhibition is given as -7.1%.

For the compound `CN(C)C(=O)CSc1nnc2c(=O)n(-c3ccc(F)cc3)ccn12`, the Inhibition came out at 0.14%. As to `COC(=O)c1ccccc1NC(=O)Cn1nc2c3cc(-c4ccc(OC)cc4)nn3ccn2c1=O`, the Inhibition was determined as 4.87%.

For `COc1cccc(Oc2nccn3c(=O)n(CC(=O)NC4CCCCC4)nc23)c1`, the Inhibition was -4.58%. Consider `COc1ccc(-c2cc3c4nn(CC(=O)Nc5cccc(C)c5)c(=O)n4ccn3n2)cc1`, for which the Inhibition is recorded as -1.93%. Turning to `Cc1ccc(Oc2nccn3c(=O)n(CC(=O)Nc4ccccc4C(F)(F)F)nc23)cc1`, the Inhibition worked out at 0.58%. The same measure, in the same setting: the value for `O=C(CCc1nnc2c(N3CCCCC3)nc3ccccc3n12)NCc1ccccc1F` was 6.41%; that for `O=c1n(Cc2nc(-c3ccc4c(c3)OCO4)no2)nc2ccc(-c3ccccc3)nn12` was -9.98%; that for `Cc1cccc(CN(c2cc(C)cc(C)c2)S(=O)(=O)c2cccn3c(C)nnc23)c1` was -0.75%. Still for that read-out and setting: for `NC(=O)CSc1nnc2c(=O)n(-c3ccc(F)cc3)ccn12` the value was 3.06%; for `CCCCn1c(=O)c2sccc2n2c(=O)n(CC(=O)c3ccc(OC)c(OC)c3)nc12`, 0.21%. As for `CCc1cccc(C)c1NC(=O)Cn1nc2ccc(SCc3ccc(Cl)cc3)nn2c1=O`, the Inhibition is given as -10.21%. In the case of `Cc1ccc(-c2cc3c4nn(CC(=O)Nc5ccc(Cl)cc5)c(=O)n4ccn3n2)cc1C`, the Inhibition is reported as -16.09%.

Consider `COC(=O)c1ccccc1NC(=O)Cn1nc2c3cc(-c4ccc(Cl)cc4)nn3ccn2c1=O`, for which the Inhibition is on record as 6.58%. Take `Cc1nnc2c(S(=O)(=O)N(Cc3ccc(F)cc3)c3ccc(C(C)C)cc3)cccn12`: the Inhibition is given as -8.42%. Same read-out and setting: the value for `COc1ccc(-c2cc3c4nn(CC(=O)Nc5ccc(C)cc5C)c(=O)n4ccn3n2)cc1` was 2.27%. In the case of `CC(C)CCn1c(=O)c2sccc2n2c(=O)n(CCOc3ccccc3)nc12`, the Inhibition is given as -7.84%. For `CCCCc1ccc(NC(=O)Cn2c(=O)c3nnc(C(C)C)n3c3ccccc32)cc1`, the Inhibition was determined as 1.92%. With `O=C(CSc1nc2ccccc2n2cnnc12)Nc1cccc(Br)c1`, the Inhibition is -14.46%.

Regarding `Cc1ccc(NC(=O)Cn2nc3c4cc(-c5ccc(Cl)cc5)nn4ccn3c2=O)cc1C`, the Inhibition amounted to 3.51%.
